Experimental data reported in PubChem BioAssay (EPA / NIEHS).
Where “and” joins values, the source holds several entries; their conditions need not be identical. Equal values may be shown once. Results filed as inconclusive are left out. A structure can be active in one record and inactive in another. Calls of active or inactive are those of the source. How the source made its calls: active means hit-call score of the fitted dose curve at least 0.9, where 1 is the maximum; inconclusive means response in the unintended direction; inactive means score below 0.9.

Columns and labels:
[1] = target: rat Neurotensin Receptor (NTS), Ntsr1 (gene 366274) (UniProt P20789); assay: NVS_GPCR_rNTS: NovaScreen (NVS) G Protein-Coupled Receptor Assay for rat Neurotensin Receptor (NTS) (AID 2283308)
Chain of rat Neurotensin Receptor (NTS), Ntsr1 (gene 366274) (P20789 whole entry, looked up): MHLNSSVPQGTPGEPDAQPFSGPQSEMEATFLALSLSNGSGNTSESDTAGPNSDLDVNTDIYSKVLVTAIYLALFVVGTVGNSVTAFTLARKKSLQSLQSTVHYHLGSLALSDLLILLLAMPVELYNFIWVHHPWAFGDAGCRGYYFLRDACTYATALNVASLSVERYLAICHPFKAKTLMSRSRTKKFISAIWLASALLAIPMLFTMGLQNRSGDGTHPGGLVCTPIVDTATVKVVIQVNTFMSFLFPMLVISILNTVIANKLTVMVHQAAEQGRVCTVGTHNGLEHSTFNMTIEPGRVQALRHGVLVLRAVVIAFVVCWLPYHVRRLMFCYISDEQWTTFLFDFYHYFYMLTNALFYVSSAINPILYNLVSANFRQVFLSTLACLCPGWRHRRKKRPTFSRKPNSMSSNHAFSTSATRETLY
How it was run: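 Single-point duplicates at 25 uM, then concentration series to 50 uM max for hits, measured radioligand displacement on rat forebrain membrane preparations. Bound label counted by filtration scintillation at 1 h; signal loss relative to DMSO fitted.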

[2] = target: rat Histamine Receptor (H3), Hrh3 (gene 85268) (UniProt Q9QYN8); assay: NVS_GPCR_rH3: NovaScreen (NVS) G Protein-Coupled Receptor Assay for rat Histamine Receptor (H3) (AID 2283303)
Chain of rat Histamine Receptor (H3), Hrh3 (gene 85268) (Q9QYN8 whole entry, looked up): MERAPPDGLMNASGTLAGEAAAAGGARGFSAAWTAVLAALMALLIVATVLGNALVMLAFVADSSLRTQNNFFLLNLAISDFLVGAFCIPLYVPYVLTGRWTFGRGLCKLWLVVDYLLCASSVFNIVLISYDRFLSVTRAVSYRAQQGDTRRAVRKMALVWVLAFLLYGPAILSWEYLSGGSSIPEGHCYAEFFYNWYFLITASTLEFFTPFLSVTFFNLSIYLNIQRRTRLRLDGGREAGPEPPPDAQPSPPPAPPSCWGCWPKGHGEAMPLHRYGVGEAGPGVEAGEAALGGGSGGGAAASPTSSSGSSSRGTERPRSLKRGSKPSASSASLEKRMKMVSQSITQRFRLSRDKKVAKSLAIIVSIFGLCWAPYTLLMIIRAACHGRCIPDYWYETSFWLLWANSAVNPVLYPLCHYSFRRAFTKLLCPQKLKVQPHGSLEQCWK
How it was run: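 Filter-binding radioligand competition on rat forebrain membranes, 1 h incubation; compounds screened at 25 µM in duplicate and followed in concentration series to 50 µM, loss of bound signal vs DMSO.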

[3] = target: Metabotropic glutamate receptor 1 (Rattus norvegicus) (UniProt P23385); assay: NVS_GPCR_rmMGluR1: NovaScreen (NVS) G Protein-Coupled Receptor Assay for rat Glutamate Metabotropic Receptor 1 (MGluR1) (AID 2283305)
Chain of Metabotropic glutamate receptor 1 (Rattus norvegicus) (P23385 whole entry, looked up): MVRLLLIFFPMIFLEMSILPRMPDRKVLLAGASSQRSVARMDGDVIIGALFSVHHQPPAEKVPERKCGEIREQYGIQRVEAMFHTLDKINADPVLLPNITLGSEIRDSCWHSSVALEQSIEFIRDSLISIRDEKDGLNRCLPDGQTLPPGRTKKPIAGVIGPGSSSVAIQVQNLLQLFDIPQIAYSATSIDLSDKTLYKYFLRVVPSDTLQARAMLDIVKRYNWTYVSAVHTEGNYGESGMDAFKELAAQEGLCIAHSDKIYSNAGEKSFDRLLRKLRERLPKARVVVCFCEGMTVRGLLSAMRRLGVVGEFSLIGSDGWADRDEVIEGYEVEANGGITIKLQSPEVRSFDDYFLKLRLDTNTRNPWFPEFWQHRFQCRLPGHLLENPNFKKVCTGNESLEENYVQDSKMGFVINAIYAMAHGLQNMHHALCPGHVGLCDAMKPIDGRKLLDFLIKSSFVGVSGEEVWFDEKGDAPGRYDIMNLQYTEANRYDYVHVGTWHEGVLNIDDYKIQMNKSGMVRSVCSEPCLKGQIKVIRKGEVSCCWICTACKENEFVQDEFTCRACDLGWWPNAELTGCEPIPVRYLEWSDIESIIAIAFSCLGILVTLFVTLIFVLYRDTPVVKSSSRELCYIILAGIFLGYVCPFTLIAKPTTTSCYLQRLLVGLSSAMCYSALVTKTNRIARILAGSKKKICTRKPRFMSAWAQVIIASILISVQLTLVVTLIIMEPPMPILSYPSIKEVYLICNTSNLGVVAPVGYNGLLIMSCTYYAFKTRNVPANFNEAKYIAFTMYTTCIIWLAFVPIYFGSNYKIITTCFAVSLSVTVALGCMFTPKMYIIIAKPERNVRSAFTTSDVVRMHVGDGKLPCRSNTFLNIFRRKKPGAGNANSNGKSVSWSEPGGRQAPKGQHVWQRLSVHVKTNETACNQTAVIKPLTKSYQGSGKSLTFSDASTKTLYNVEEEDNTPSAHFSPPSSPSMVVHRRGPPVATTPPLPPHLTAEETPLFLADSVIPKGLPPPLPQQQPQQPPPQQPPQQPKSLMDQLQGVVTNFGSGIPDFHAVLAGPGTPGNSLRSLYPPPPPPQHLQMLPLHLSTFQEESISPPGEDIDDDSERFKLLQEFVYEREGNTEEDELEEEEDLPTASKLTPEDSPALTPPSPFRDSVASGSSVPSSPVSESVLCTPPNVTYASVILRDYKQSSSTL
Description: (§1) NVS_GPCR_rmMGluR1 is a biochemical, single-readout assay that uses extracted gene-proteins from Rat cerebellum in a tissue-based cell-free assay. Measurements were taken 1 hour after chemical dosing in a 96-well plate.NVS_GPCR_rmMGluR1 is one of one assay component(s) measured or calculated from the NVS_GPCR_rmMGluR1 assay. It is designed to make measurements of radioligand binding, a form of binding reporter, as detected with scintillation counting signals by Filter-based radiodetection technology.Data from the assay component NVS_GPCR_rmMGluR1 was analyzed into 1 assay endpoint. This assay endpoint, NVS_GPCR_rmMGluR1, was analyzed in the positive analysis fitting direction relative to DMSO as the negative control and baseline of activity. Using a type of binding reporter, loss-of-signal activity can be used to understand changes in the binding as they relate to the gene Grm1. Furthermore, this assay endpoint can be referred to as a primary readout, because the performed assay has only produced 1 assay endpoint. To generalize the intended target to other relatable targets, this assay endpoint is annotated to the gpcr intended target family, where the subfamily is metabotropic glutamate receptor.
Binding assays used specific radioligands (tritiated, iodinated) with non-radioactive competitive displacement ligands in agonist or antagonist protocols (as indicated) and various reference compounds and inhibitors to titrate specific binding to receptors and transporters. Most enzyme assays (CYPs, kinases, phosphatases, proteases, HDACs) used recombinant protein and specific substrates (fluorescence mostly, some colorimetric and radioactive) and inhibitors, followed by a biochemical separation of substrate and product. All assays for the biochemical HTS were initially run in duplicate at a single concentration (10 uM for CYP450 assays and 25 uM for all others). […]

Adra2b (gene 24174) = Adra2b (gene 24174) (UniProt P19328); assay: NVS_GPCR_rmAdra2B: NovaScreen (NVS) G Protein-Coupled Receptor Assay for hybird cells Adrenergic, Alpha 2B Receptor (Adra2B) (AID 2283306)
Chain of Adra2b (gene 24174) (P19328 whole entry, looked up): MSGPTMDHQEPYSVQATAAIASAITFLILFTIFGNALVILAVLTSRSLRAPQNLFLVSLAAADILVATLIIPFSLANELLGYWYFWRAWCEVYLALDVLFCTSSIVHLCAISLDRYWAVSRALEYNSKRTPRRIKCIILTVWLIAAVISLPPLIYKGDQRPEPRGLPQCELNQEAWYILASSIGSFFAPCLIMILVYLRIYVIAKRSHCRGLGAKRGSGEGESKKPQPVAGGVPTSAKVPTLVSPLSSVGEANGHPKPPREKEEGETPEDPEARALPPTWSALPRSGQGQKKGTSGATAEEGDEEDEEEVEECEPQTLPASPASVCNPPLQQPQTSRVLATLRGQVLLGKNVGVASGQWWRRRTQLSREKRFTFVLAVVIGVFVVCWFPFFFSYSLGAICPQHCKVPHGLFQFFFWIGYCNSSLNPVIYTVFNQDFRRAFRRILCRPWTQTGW
Description: as §1, with “NVS_GPCR_rmAdra2B” for “NVS_GPCR_rmMGluR1”, “neuroglioma/blastoma hybrid cells” for “Rat cerebellum”, “48-well plate.NVS_GPCR_rmAdra2B” for “96-well plate.NVS_GPCR_rmMGluR1”, “NVS_GPCR_rmAdra2B,” for “NVS_GPCR_rmMGluR1,”, “Adra2b.” for “Grm1.”, “rhodopsin-like” for “metabotropic glutamate”
Binding assays used specific radioligands (tritiated, iodinated) with non-radioactive competitive displacement ligands in agonist or antagonist protocols (as indicated) and various reference compounds and inhibitors to titrate specific binding to receptors and transporters. Most enzyme assays (CYPs, kinases, phosphatases, proteases, HDACs) used recombinant protein and specific substrates (fluorescence mostly, some colorimetric and radioactive) and inhibitors, followed by a biochemical separation of substrate and product. All assays for the biochemical HTS were initially run in duplicate at a single concentration (10 uM for CYP450 assays and 25 uM for all others). […] Each assay was run with positive and negative controls, and concurrent controls on every plate. The follow-up (secondary) screen tested active chemical-pairs in concentration series, as well as a few additional assays not tested in the primary screen, some selected negative inactives, and several cases re-run in the concentration series for confirmatory purposes.

[4] = target: rat Neurokinin-1 Receptor (NK1), Tacr1 (gene 24807) (UniProt P14600); assay: NVS_GPCR_rNK1: NovaScreen (NVS) G Protein-Coupled Receptor Assay for rat Neurokinin-1 Receptor (NK1) (AID 2283309)
Chain of rat Neurokinin-1 Receptor (NK1), Tacr1 (gene 24807) (P14600 whole entry, looked up): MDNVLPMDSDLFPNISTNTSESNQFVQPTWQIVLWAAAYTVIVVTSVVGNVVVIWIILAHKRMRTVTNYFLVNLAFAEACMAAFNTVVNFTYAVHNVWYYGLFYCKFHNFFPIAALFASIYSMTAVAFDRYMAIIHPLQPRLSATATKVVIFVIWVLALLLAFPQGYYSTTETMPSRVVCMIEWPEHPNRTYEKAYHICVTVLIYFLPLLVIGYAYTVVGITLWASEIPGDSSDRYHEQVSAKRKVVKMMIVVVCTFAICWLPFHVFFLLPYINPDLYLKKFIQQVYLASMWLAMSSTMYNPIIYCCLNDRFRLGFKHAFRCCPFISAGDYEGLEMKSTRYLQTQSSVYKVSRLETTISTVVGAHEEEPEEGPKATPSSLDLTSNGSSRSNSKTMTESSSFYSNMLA
How it was run: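 Competitive radioligand binding to NK1 in rat submaxillary membranes, 1 h incubation, filtration and scintillation read-out. Compounds first screened at 25 uM in duplicate, then concentration-response for actives; signal loss relative to DMSO.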

[5] = target: rat Neurokinin-3 Receptor (NK3), Tacr3 (gene 24808) (UniProt P16177); assay: NVS_GPCR_rNK3: NovaScreen (NVS) G Protein-Coupled Receptor Assay for rat Neurokinin-3 Receptor (NK3) (AID 2283310)
Chain of rat Neurokinin-3 Receptor (NK3), Tacr3 (gene 24808) (P16177 whole entry, looked up): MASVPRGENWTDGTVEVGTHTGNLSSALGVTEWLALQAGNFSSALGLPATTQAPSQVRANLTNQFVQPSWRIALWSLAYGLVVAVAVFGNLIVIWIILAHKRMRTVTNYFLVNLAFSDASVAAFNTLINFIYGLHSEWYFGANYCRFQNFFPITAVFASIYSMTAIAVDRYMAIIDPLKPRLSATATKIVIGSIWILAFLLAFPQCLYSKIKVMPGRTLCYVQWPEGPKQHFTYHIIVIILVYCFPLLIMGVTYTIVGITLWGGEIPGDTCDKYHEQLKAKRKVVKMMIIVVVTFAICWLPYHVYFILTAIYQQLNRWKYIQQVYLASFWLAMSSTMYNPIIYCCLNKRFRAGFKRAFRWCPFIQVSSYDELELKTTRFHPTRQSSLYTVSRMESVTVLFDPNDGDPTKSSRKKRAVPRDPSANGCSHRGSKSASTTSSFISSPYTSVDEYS
How it was run: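 Filter-based radioligand displacement on rat cortex membrane preparations, read by scintillation 2 h post-dose. Chemicals first tested in duplicate at 25 uM; actives followed up in concentration series with a 50 uM maximum.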

[6] = target: rat Gamma-Aminobutyric Acid Type B Receptor (GABBR), Gabbr1 (gene 81657) (UniProt Q9Z0U4); assay: NVS_GPCR_rGABBR: NovaScreen (NVS) G Protein-Coupled Receptor Assay for rat Gamma-Aminobutyric Acid Type B Receptor (GABBR) (AID 2283301)
Chain of rat Gamma-Aminobutyric Acid Type B Receptor (GABBR), Gabbr1 (gene 81657) (Q9Z0U4 whole entry, looked up): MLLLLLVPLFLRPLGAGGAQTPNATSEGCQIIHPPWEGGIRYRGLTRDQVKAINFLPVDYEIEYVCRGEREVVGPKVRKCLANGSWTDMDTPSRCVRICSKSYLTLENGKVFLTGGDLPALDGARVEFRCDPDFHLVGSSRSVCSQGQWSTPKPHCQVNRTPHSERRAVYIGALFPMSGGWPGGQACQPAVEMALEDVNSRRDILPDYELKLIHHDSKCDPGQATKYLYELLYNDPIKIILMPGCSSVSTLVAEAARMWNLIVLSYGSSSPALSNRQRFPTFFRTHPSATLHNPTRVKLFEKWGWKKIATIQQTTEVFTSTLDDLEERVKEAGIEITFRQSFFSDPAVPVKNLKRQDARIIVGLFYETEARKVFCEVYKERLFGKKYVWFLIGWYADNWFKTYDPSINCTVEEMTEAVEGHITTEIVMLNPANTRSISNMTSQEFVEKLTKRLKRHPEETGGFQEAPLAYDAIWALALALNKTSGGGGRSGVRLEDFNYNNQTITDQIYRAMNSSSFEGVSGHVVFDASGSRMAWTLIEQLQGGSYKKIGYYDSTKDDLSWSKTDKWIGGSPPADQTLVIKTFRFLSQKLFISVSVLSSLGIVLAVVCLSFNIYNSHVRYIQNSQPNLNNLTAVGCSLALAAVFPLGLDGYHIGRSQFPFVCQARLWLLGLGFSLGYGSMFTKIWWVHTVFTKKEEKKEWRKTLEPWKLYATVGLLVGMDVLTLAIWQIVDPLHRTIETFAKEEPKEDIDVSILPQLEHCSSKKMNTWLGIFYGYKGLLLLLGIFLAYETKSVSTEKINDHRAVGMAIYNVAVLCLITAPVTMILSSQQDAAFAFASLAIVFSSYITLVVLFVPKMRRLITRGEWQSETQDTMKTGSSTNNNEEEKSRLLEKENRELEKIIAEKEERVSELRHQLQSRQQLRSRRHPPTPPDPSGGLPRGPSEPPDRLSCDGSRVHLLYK
How it was run: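 Rat cortical membrane preparation, competitive radioligand binding for 1 h with filtration and scintillation readout. Actives from duplicate single-point 25 uM screening proceeded to concentration series with 50 uM top concentration.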

[7] = target: rat Opioid Receptor, Non-selective Sodium (Na+) Binding, Oprm1 (gene 25601) (UniProt P33535); assay: NVS_GPCR_rOpiate_NonSelectiveNa: NovaScreen (NVS) G Protein-Coupled Receptor Assay for rat Opioid Receptor, Non-selective Sodium (Na+) Binding (AID 2283311)
Chain of rat Opioid Receptor, Non-selective Sodium (Na+) Binding, Oprm1 (gene 25601) (P33535 whole entry, looked up): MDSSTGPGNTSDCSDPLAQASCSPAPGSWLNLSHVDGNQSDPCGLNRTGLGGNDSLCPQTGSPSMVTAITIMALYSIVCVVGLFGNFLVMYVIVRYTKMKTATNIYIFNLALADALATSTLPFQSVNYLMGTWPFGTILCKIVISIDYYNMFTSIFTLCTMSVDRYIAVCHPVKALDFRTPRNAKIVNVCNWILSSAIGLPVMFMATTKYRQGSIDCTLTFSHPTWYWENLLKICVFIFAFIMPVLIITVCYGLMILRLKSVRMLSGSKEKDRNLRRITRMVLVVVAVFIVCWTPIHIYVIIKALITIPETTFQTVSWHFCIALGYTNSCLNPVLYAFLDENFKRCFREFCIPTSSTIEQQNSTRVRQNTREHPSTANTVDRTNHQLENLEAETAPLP
How it was run: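 Filtration radioligand binding on rat forebrain membrane preparations, read 1.5 h after dosing. Single-concentration 25 µM primary screen in duplicate, followed by singleton concentration series to 50 µM max for actives; DMSO baseline.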

[8] = target: human Neonicotinoid receptor (NNR), CHRNA2 (gene 1135) (UniProt Q15822); assay: NVS_LGIC_hNNR_NBungSens: NovaScreen (NVS) Ligand-Gated Ion Channel Assay for human Neonicotinoid receptor (NNR) (AID 2283313)
How it was run: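 Compounds first screened in duplicate at 25 uM, then actives re-tested in single-replicate dose series up to 50 uM. Binding measured as displacement of specific radioligand from neuroblastoma membrane receptors after 2 h, scintillation read on filters.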

[9] = target: rat Glutamate Metabotropic Receptor 5 (MGluR5), Grm5 (gene 24418) (UniProt P31424); assay: NVS_GPCR_rmMGluR5: NovaScreen (NVS) G Protein-Coupled Receptor Assay for rat Glutamate Metabotropic Receptor 5 (MGluR5) (AID 2283307)
How it was run: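 Compounds first screened in duplicate at 25 uM, then in concentration series up to 50 uM if over threshold. Radioligand displacement on rat whole-brain membranes, filtration and scintillation counting after 1.5 h; binding loss relative to DMSO.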

SMILES: CCNc1nc(Cl)nc(NC(C)C)n1
- outcome [1]: inactive

SMILES: CCCCNC(=O)OCC#CI
- AC50 [2]: 4.99 µM (active) and 6.92 µM (active)
- AC50 [3]: 19.2 µM (active) and 1.24 µM (active)

SMILES: CC1COC(Cn2cncn2)(c2ccc(Oc3ccc(Cl)cc3)cc2Cl)O1 (centres undefined)
- AC50 (Adra2b (gene 24174)): 4.59 µM (active)
- outcome [4]: inactive

SMILES: CS/C(C)=N/OC(=O)N(C)SN(C)C(=O)O/N=C(\C)SC
- AC50 [2]: 2 µM (active)
- AC50 [5]: 2.97 µM (active)

SMILES: Cc1c(F)c(F)c(COC(=O)C2C(/C=C(\Cl)C(F)(F)F)C2(C)C)c(F)c1F (centres undefined)
- outcome [3]: inactive
- outcome [1]: inactive

SMILES: COC(=O)C(C)Oc1ccc(Oc2ccc(Cl)cc2Cl)cc1 (centres undefined)
- outcome [1]: inactive
- outcome [4]: inactive

SMILES: N#CC(CCc1ccc(Cl)cc1)(Cn1cncn1)c1ccccc1 (centres undefined)
- outcome [2]: inactive

SMILES: COc1nc(C)nc(NC(=O)NS(=O)(=O)c2ccccc2Cl)n1
- outcome [6]: inactive
- outcome [1]: inactive

SMILES: COC(=O)C=C(C)OP(=O)(OC)OC
- outcome [7]: inactive

SMILES: Cc1ccc(-c2c(Cl)nc(C#N)n2S(=O)(=O)N(C)C)cc1
- AC50 [2]: 5.9 µM (active)
- AC50 (Adra2b (gene 24174)): 4.08 µM (active)
- AC50 [8]: 1.21 µM (active)

SMILES: CCCC1COC(Cn2cncn2)(c2ccc(Cl)cc2Cl)O1 (centres undefined)
- AC50 [7]: 25 µM (active)

SMILES: O=C(Nc1ccccc1)Nc1ccnc(Cl)c1
- AC50 (Adra2b (gene 24174)): 8.91 µM (active)

SMILES: CO/C=C(/C(=O)OC)c1ccccc1Oc1cc(Oc2ccccc2C#N)ncn1
- outcome [4]: inactive
- AC50 [7]: 12.6 µM (active)
- outcome [7]: inactive

SMILES: C=CCC1=C(C)C(OC(=O)C2C(C=C(C)C)C2(C)C)CC1=O (centres undefined)
- outcome [5]: inactive

SMILES: COP(=S)(OC)Oc1nc(Cl)c(Cl)cc1Cl
- outcome [7]: inactive

SMILES: C=CCC1=C(C)[C@@H](OC(=O)[C@@H]2[C@@H](C=C(C)C)C2(C)C)CC1=O
- AC50 [4]: 39.1 µM (active)

SMILES: CCCCOC(=O)c1ccccc1C(=O)OCCCC
- outcome [9]: inactive

SMILES: COc1cnc(OC)n2nc(NS(=O)(=O)c3c(OCC(F)F)cccc3C(F)(F)F)nc12
- outcome [3]: inactive

SMILES: COc1nc(C)nc(NC(=O)NS(=O)(=O)c2ccccc2CCC(F)(F)F)n1
- outcome [4]: inactive
- outcome [7]: inactive

SMILES: CCON=C(CC)C1=C(O)CC(c2c(C)cc(C)cc2C)CC1=O (centres undefined)
- AC50 (Adra2b (gene 24174)): 2.7 µM (active)

SMILES: COc1ccc(C(c2ccc(OC)cc2)C(Cl)(Cl)Cl)cc1
- outcome [4]: inactive

SMILES: CNC(=S)S
- outcome [1]: inactive
- outcome [5]: inactive
